From PubChem BioAssay AID686971 (National Center for Advancing Translational Sciences (NCATS), 2013) come the findings set out here.

Screen size: about 360,000 compounds; about 7,500 (2.1%) were called active. Entries that show only a call come without a potency. Roughly 8% stayed inconclusive and do not appear here. The sample holds actives, similar compounds and a random draw of the others, so the mix is not that of the screen. Calls follow the shape of the dose curve; as a rule, active = well fitted cell-killing curve with a large enough effect; inconclusive = small, poorly fitted or top-dose-only effect, or effect the other way, or another doubt; inactive = no such curve, though single readings can be large or run the other way.
Potency is read from the fitted curve at half-maximal effect.

A short description of this test: qHTS for induction of synthetic lethality in tumor cells producing 2HG: qHTS for the HT-1080-IDH1KD cell line. The conditions noted are these: HT-1080 IDH1 knockdown viability, ATP luminescence, 48 h; series mostly up to 46.1 µM. In short, it runs like this:
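% activity derives from luminescence (CellTiter-Glo), normalised to DMSO and no-cell wells. HT-1080-IDH1KD cells, 750/well, had 48 h compound exposure at 37 °C.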
In the case of `Cc1cc(C)n(-c2ccc(C(=O)O)cc2[N+](=O)[O-])n1`, the Potency entry was “inactive”.
On to `Cc1noc(C)c1S(=O)(=O)N(C)C[C@H]1OCCCC[C@@H](C)Oc2ccc(NC(=O)CCCN(C)C)cc2C(=O)N([C@H](C)CO)C[C@@H]1C`, for which the Potency result is “inactive”.
Turning to `Cc1ccc(O)c(CNc2nc3ccccc3[nH]2)c1`, the Potency result is “inactive”.
`CCC(=O)N1CCCC1(C)C(=O)Nc1ccc2c(c1)CCN2C(C)=O` (centres undefined): the Potency entry is “inactive”.
Under `C[C@@H]1CN([C@H](C)CO)C(=O)CCCn2cc(nn2)CO[C@H]1CN(C)S(C)(=O)=O` stands “inactive”.
With `CC(=O)Oc1ccc(Cn2c(C)c(C(=O)NCc3ccc(C#N)cc3)sc2=O)cc1`, the Potency entry was “inactive”.
Turning to `OC[C@@H]1CN(Cc2ccc(F)cc2)C[C@H](n2cnc3c(NC4CCCC4)ncnc32)O1`, the Potency entry is “inactive”.
Take `COCCNc1nc(NCc2ccc(NC(C)=O)cc2)c2sccc2n1`: the Potency entry was “inactive”.
Regarding `COc1ccc2c(c1)CCCO[C@]21O[C@H](CCO)C[C@H](O)[C@H]1O`, the Potency entry was “inactive”.
`COc1ccc(-n2nc3c(N4CCC(C(=O)NCc5ccccc5)CC4)nnc(C)c3c2C)cc1`: the Potency entry was “inactive”.
Regarding `COC(=O)COc1cccc2c(=O)n(CC(=O)NCc3ccccc3)ccc12`, the Potency was 2.31 µM (active).
As to `COc1ccc(CC(=O)N/N=C/c2cc([N+](=O)[O-])cc(Br)c2O)cc1`, the Potency entry is “inactive”.
In the case of `CC1(C(=O)Nc2ccc3c(c2)OCCO3)CCN1C(=O)Cc1cc(F)ccc1F` (centres undefined), the Potency entry is “inactive”.
With `CS(=O)(=O)N1CCCCC1c1cc(C(=O)NCc2ccccc2)no1` (centres undefined), the Potency result was “inactive”.
As for `COc1ccc(C(C(=O)Nc2c(C)cccc2C)N2CCN(c3ccc(C)cc3)CC2)cc1` (centres undefined), the Potency entry is “inactive”.
For `CC(NC(=O)c1ccccc1F)c1cccc2ccccc12` (centres undefined), the Potency result was “inactive”.
As to `COc1ccc(-c2cc(C)nc3nc(N)nn23)cc1`, the Potency result was “inactive”.
As for `CCc1nc2ccc(C(=O)Nc3cc(-c4ccccc4)ccc3OC)cn2c1N(CC)CC(=O)N(C)C`, the Potency result is “inactive”.
Under `COCCCNC(=O)c1cccc2c(-c3ccc(O)c(OC)c3)coc12` stands “inactive”.
`COc1cc(/C=N/NC(=O)c2ccoc2C)ccc1OCCN1CCCCC1`: the Potency entry was “inactive”.
For `CCn1c(C(O)c2cc(OC)ccc2OC)nc2ccccc21` (centres undefined), the Potency result was “inactive”.
With `CC1(c2cccc(N)c2)OCCO1`, the Potency result was “inactive”.
In the case of `CC(=O)Nc1c(-c2ccc(C)cc2)nc2ccc(Cl)cn12`, the Potency entry was “inactive”.
Take `CCOc1ccccc1N1CCN(C(=O)COc2ccc3c(C)cc(=O)oc3c2)CC1`: the Potency result was “inactive”.
Then `Cc1nc2nc(CSc3nc4ccccc4s3)cc(=O)n2[nH]1`, with “inactive”.
For `Nc1cccc(-c2cncc(N3CCN(Cc4ccccn4)CC3)n2)c1`, the Potency entry is “inactive”.
Then `COc1cccc(-n2c(SCC(=O)NC3CCS(=O)(=O)C3)nc3ccccc3c2=O)c1` (centres undefined), with “inactive”; and `Cc1nc(/N=C(\N)NC(=O)NC2CCCCC2)nc2ccccc12`, with 14.6 µM (active).
Regarding `COc1cc(NC(=O)c2cc(-c3ccc(F)cc3OC(C)C)n[nH]2)cc(OC)c1OC`, the Potency entry is “inactive”.
With `CCOC(=O)c1cc(-c2sc(NC(=O)c3ccccc3)nc2C)n(-c2ccc(Br)cc2)n1`, the Potency entry was “inactive”.
As for `CC1CC(NC(=S)N(C)C)CC(C)(C)C1` (centres undefined), the Potency entry is “inactive”.
Under `CC(C)C[C@@H]1Cc2[nH][nH]c(=O)c2[C@H](CCc2ccccc2)O1` stands “inactive”; under `COc1ccc(S(=O)(=O)NC(=O)C2(C)CCN2C(=O)c2ccccc2CCc2ccccc2)cc1` (centres undefined), “inactive”; under `CCCn1c(N)c(C(=O)CSc2nnc(Cc3cccs3)n2C2CC2)c(=O)[nH]c1=O`, “inactive”.
With `Cc1ccc(S(=O)(=O)N2CCN(CC(=O)N/N=C/c3cc([N+](=O)[O-])ccc3Cl)CC2)cc1`, the Potency result is “inactive”.
For `CCOC(=O)C1CCCN(C(=O)c2cccc3ccccc23)CC1` (centres undefined), the Potency result is “inactive”.
For the compound `Oc1ccc(Br)cc1/C=N/Nc1ccccn1`, the Potency is 6.51 µM (active).
Turning to `CCNC(=O)c1ccc(OCC(=O)Nc2ccc(F)cc2)c(OC)c1`, the Potency entry is “inactive”.
In the case of `COc1ccc(NC(=O)CSc2nnnn2-c2cccc(OC)c2)cc1`, the Potency result was “inactive”.
Under `COC(=O)[C@@]1(Cc2ccc(F)cc2)[C@H]2c3cc(C(=O)N4CCCC4)n(C[C@H](O)CO)c3C[C@H]2CN1C(=O)c1ccccc1` stands “inactive”; under `CC1Cc2[nH][nH]c(=O)c2C(C2CC2)O1` (centres undefined), “inactive”; under `Oc1ccc(/C=N/Nc2nc(-c3ccccc3F)nc3ccccc23)c(O)c1`, 11.6 µM (active).
For the compound `CCOC(=O)/C(=N\Nc1cc(Cl)ccc1Cl)N1CCN(C)CC1`, the Potency is 20.6 µM (active).
Consider `CCc1ccc2c(c1)NC(=O)C2(C)Cc1ccc(OC(F)(F)F)cc1` (centres undefined), for which the Potency was 23.1 µM (active).
Under `COc1ccc(NC(=O)C2(C)Cc3c(-c4ccc(C(N)=O)cc4)ccnc3O2)cc1` (centres undefined) stands “inactive”.
Take `CCCCCCn1c(SCC(=O)c2ccccc2)nc2c1c(=O)[nH]c(=O)n2C`: the Potency entry was “inactive”.
On to `Cc1cc(C(=O)OCC(=O)NCc2ccco2)c(C)n1-c1ccccc1`, for which the Potency is 3.66 µM (active).
For `COC(=O)[C@@]12C[C@@H](CC(=O)N3CCCCC3)C(=O)N(Cc3ccc4c(c3)OCO4)C1=CCC(C)(C)C2`, the Potency result was “inactive”.
Take `CN(C)C(=O)c1cccc(-c2cnc3c(NC=O)cc(-c4ccc(F)cc4)cn23)c1`: the Potency is 23.1 µM (active).
Take `CCOC(=O)N1CCN(S(=O)(=O)c2ccc(OC)cc2)CC1`: the Potency result is “inactive”.
With `C[C@H](CO)N1C[C@H](C)[C@@H](CN(C)C(=O)c2cccc(F)c2)Oc2cc(-c3cncnc3)ccc2S1(=O)=O`, the Potency entry is “inactive”.
Then `CC(C)(C)C1CCc2c(sc3nc(SCC(N)=O)nc(N)c23)C1` (centres undefined), with 32.6 µM (active); and `CC(=O)Nc1cc(-c2ccc(N3CCN(C)CC3)cc2)cn2c(-c3cccc(C(=O)N(C)C)c3)cnc12`, with “inactive”.
Then `CN1CCn2cnc(C(=O)NCC(=O)OC(C)(C)C)c2C1=O`, with “inactive”; and `COc1cc(NC(=O)C2=C(C)OCCS2)c(Cl)cc1C(=O)NCCCN1CCCC(C)C1` (centres undefined), with “inactive”; and `CCC(C)(C)c1ccc(OCC(=O)N(C)C)c(C(C)(C)CC)c1`, with 20.6 µM (active).
Then `COc1ccc(C=C2CCC3C(CCCC34OCCO4)C2=O)cc1` (centres undefined), with “inactive”; and `O=C(N/N=C/c1ccc(Cl)cc1)c1nc2ccc([N+](=O)[O-])cc2c(=O)[nH]1`, with “inactive”; and `COc1ccc(-c2n[nH]c(C)c2-c2ccc(OC)c(OC)c2)c(O)c1`, with 18.4 µM (active).
Take `Cc1ccc(Oc2cnn(-c3ccccc3)c(=O)c2Br)cc1`: the Potency result is “inactive”.
`O=C(Nc1ccc2c(c1)OCCO2)C1c2ccccc2OCC(=O)N1Cc1ccccn1` (centres undefined): the Potency result was “inactive”.
For `COC(=O)c1ccc(NC(=O)Nc2ccc(C)cc2)cc1`, the Potency result is “inactive”.
As to `CC1=C(C(=O)N(C(C)C)C(C)C)CC(CC(=O)NCC2CCCCC2)C(=O)N1Cc1ccccc1` (centres undefined), the Potency result is “inactive”.
Take `CCc1ccccc1OCC(=O)Nc1nnc(C2CC2)s1`: the Potency entry is “inactive”.
Consider `Cc1cc(C(=O)Nc2nnc(C3CC3)s2)c(C)s1`, for which the Potency entry was “inactive”.
Then `CCCC(=O)N1CCC1(C)C(=O)NCc1ccc(C(C)C)cc1` (centres undefined), with “inactive”; and `S=C(Nc1ccc(Br)cc1Cl)NC1CCN(Cc2ccccc2)CC1`, with 20.6 µM (active).
Regarding `O=C(NOCc1ccccc1)c1cccc([N+](=O)[O-])c1`, the Potency entry was “inactive”.
Then `O=S(=O)(Nc1ccc(O)c2ccccc12)c1ccc(OC(F)(F)F)cc1`, with 20.6 µM (active); and `O=C(COc1ccc(Br)cc1)OCC(=O)c1ccc[nH]1`, with “inactive”; and `Cc1cc(NC(=O)CCC(=O)N(c2ccccc2)C(C(=O)NC2CCCC2)c2ccncc2)no1` (centres undefined), with “inactive”.
For the compound `O=C(Cc1ccccc1)NCc1ccc(F)cc1`, the Potency entry was “inactive”.
With `CCCS(=O)(=O)NC(=O)C1(C)CCN(C(=O)c2sccc2C)C1` (centres undefined), the Potency result was “inactive”.
In the case of `CC1CCCC(C)N1C(=O)COC(=O)c1ccccc1C(=O)c1ccccc1` (centres undefined), the Potency entry is “inactive”.
As to `O=C(COC(=O)c1ccccc1C(=O)N1CCN(c2ccccc2)CC1)NCc1ccccc1`, the Potency result is “inactive”.
Turning to `NS(=O)(=O)c1ccc(CCNS(=O)(=O)c2cccc3cccnc23)cc1`, the Potency entry was “inactive”.
Then `COCCCn1c(=O)/c(=C/c2ccccc2OC(C)C)s/c1=C(\C#N)C(=O)Nc1ccc(C(=O)O)cc1`, with “inactive”; and `Cc1ccc(S(=O)(=O)N2CCN(c3ncnc4ccccc34)CC2)cc1`, with “inactive”.
As to `CCOCc1nnc(NC(=O)CSc2ccc(C)cc2)s1`, the Potency result was “inactive”.
On to `CCOC(=O)C1C(C)C(C(C)(C)C)N(S(=O)(=O)c2ccc(C)cc2)C1c1ccccc1` (centres undefined), for which the Potency result is “inactive”.
Consider `O=C(NCc1ccc2c(c1)OCO2)c1cc(F)c(F)cc1Cl`, for which the Potency entry was “inactive”.
With `C[C@H]1COc2cc(N3CCSCC3)ccc2S(=O)(=O)N1`, the Potency entry is “inactive”.
For the compound `COc1ccc(C(O)c2nc(-c3ccc4c(c3)OCO4)cs2)cc1` (centres undefined), the Potency entry was “inactive”.
`NC(=O)NC(CC(=O)NNC(=O)c1ccccn1)c1ccc(Cl)cc1` (centres undefined): the Potency entry was “inactive”.
In the case of `C=C1c2c(Cl)ccc(O)c2C(O)=C2C(=O)[C@]3(O)C(O)=C(C(N)=O)C(=O)[C@@H](N(C)C)[C@@H]3[C@@H](O)C12` (some centres undefined), the Potency was 18.4 µM (active).
For `Cc1ccc(OS(=O)Nc2cccc3nccnc23)cc1` (centres undefined), the Potency was 11.2 µM (active).
In the case of `CC(C)Nc1nc(NCCOc2ccccc2Cl)c2sccc2n1`, the Potency was 16.4 µM (active).
Under `c1ccc2c(c1)nnn2-c1ccncc1` stands “inactive”.
As to `N#C/C(=C(/O)COC(=O)COc1ccc(Cl)cc1)c1nc2ccccc2[nH]1`, the Potency result was “inactive”.
`FC(F)(F)c1ccccc1Cc1c(-c2ccccc2)nc2c3ccccc3ccn12`: the Potency entry is “inactive”.
Under `CCOC(=O)C1=CCC2C(=O)N(Cc3ccccc3)C(=O)C12` (centres undefined) stands “inactive”; under `O=C(CC[C@H]1O[C@@H](n2ccc(=O)[nH]c2=O)[C@H](O)[C@@H]1O)N[C@H](Cc1ccccc1)C(=O)NCc1ccco1`, “inactive”.
As to `COc1cc2c(=O)n(C)c3ccccc3c2cc1OC`, the Potency entry is “inactive”.
Regarding `COc1cccc(-c2nnc(NC(=O)c3ccc(S(=O)(=O)N(CC(C)C)CC(C)C)cc3)o2)c1`, the Potency is 2.59 µM (active).
For `Oc1ccc(-c2nnc(Nc3ccccc3)c3ccccc23)cc1`, the Potency result is “inactive”.
In the case of `CC(C)c1ccc(NC(=O)[C@@H](NC(=O)N2CC(=O)Nc3ccccc32)C(C)C)cc1`, the Potency was 13 µM (active).
Regarding `NC(c1csc(NC(=O)Nc2cccc(C(F)(F)F)c2)n1)C1CCCCC1` (centres undefined), the Potency was 14.6 µM (active).
With `O=C(NCCc1cccc(F)c1)C1CC(O)CN1C(=O)Nc1ccccc1` (centres undefined), the Potency entry was “inactive”.
For `COc1ccc2sc(-c3ccc(N(C)C)cc3)c(-c3ccc4cc[nH]c4c3)c2c1`, the Potency entry is “inactive”.
